Tg IFNy HTS: inhibitors of Toxoplasma gondii growth with IFN-gamma; Toxoplasma gondii growth in IFN-gamma-treated host cells; stronger effect = lower value; activity change, negative = inhibition, % (test concentration not listed); 3.8% of 69,000 active; AID 1259416; in the data active = activity change below about -70%, passing the limit was not always enough;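 also: host cells are HeLa cells infected with Toxoplasma gondii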
A number is an active result. The entries come from a sample that favours hits as a whole.

How did COc1cc(C)c(C)cc1S(=O)(=O)NCCc1sc(-c2cccc(F)c2)nc1C do in these assays?
Tg IFNy HTS: inactive

How did Cn1cc(-c2nnn3c2COC(CNCc2cccc(C#N)c2)C3)cn1 (stereo not drawn) do in these assays?
Tg IFNy HTS: inactive

Results for Cn1cnc2c1C(C(=O)Cc1ccncc1)N(C(=O)c1cccnc1)CC2 (stereo not drawn) ?
Tg IFNy HTS: inactive

Results for CC(=O)Nc1ccc(S(=O)(=O)N2CCC(O)(c3ccccn3)CC2)cc1 ?
Tg IFNy HTS: inactive

How did c1ccc(COc2ccccc2CN(CCN2CCOCC2)Cc2cccnc2)nc1 do in these assays?
Tg IFNy HTS: inactive

Results for COc1ccc(/C=C/CN2CCCn3cncc3C2)cc1 ?
Tg IFNy HTS: inactive

How did CCCCc1oc2ccccc2c1C(=O)c1cc(I)c(OCCN(CC)CC)c(I)c1 do in these assays?
Tg IFNy HTS: -81

What do the screens show for `COc1ccc(-c2nc(Cc3noc(-c4ccccc4F)n3)c(C)o2)cc1`?
Tg IFNy HTS: -113.2

Results for Cc1ccccc1-c1ncc(CN(C)Cc2cccc3ncccc23)cn1 ?
Tg IFNy HTS: -89

How did CCn1c(CC2CCN(Cc3ccc(OC)c(C)c3)CC2)nn(C)c1=O do in these assays?
Tg IFNy HTS: inactive

Results for Cc1[nH]c(SCC(=O)Nc2ccc(S(N)(=O)=O)cc2)nc1Cc1ccccc1 ?
Tg IFNy HTS: inactive

How did O=C(CCn1c(=O)sc2ccccc21)Nc1ccc(S(=O)(=O)N2CCCCC2)cc1 do in these assays?
Tg IFNy HTS: -88.1

What do the screens show for `c1ccc(CCc2nc(CCn3nnc4ccccc43)n[nH]2)cc1`?
Tg IFNy HTS: inactive

Results for Cc1cnc(N)c2c(=O)oc3ccccc3c12 ?
Tg IFNy HTS: inactive

How did O=c1[nH]c2cc3c(cc2cc1CNc1cccc2c1CCCC2)OCCO3 do in these assays?
Tg IFNy HTS: inactive

What do the screens show for `CCSc1nc(CC(=O)N(C)Cc2nonc2C)cs1`?
Tg IFNy HTS: inactive

How did COC(=O)C1C(O)CCC2CN3CCc4c([nH]c5ccccc45)C3CC21 (stereo not drawn) do in these assays?
Tg IFNy HTS: inactive

Results for CC(C)Cn1cnc2c(N)nc3ccccc3c21 ?
Tg IFNy HTS: inactive

Results for O=C(Nc1ccc(OC(F)(F)F)cc1)c1cscc1Sc1ccc(Cl)cc1 ?
Tg IFNy HTS: inactive

Results for Cc1cccc(C)c1NC(=O)C(=O)NCCc1csc(-c2cccc(F)c2)n1 ?
Tg IFNy HTS: inactive

Results for O=c1[nH]c2cc(F)ccc2c(O)c1-c1nc(-c2cccnc2)no1 ?
Tg IFNy HTS: inactive

Results for COc1ccccc1C1CCCN1S(=O)(=O)NCc1ccccc1 (stereo not drawn) ?
Tg IFNy HTS: inactive

How did C[C@H]1[C@@H](O)O[C@@H]2O[C@@]3(C)CC[C@H]4[C@H](C)CC[C@@H]1[C@@]24OO3 do in these assays?
Tg IFNy HTS: -94

How did N#Cc1cc(Br)c(OCc2c(F)cccc2Cl)c(Br)c1 do in these assays?
Tg IFNy HTS: -78.0

Results for CCOC(=O)c1nc(-c2cccc(-n3cccc3)c2)no1 ?
Tg IFNy HTS: inactive

How did N/C(=N\OC(=O)CCCOc1ccc(Cl)cc1Cl)c1ccncc1 do in these assays?
Tg IFNy HTS: inactive

What do the screens show for `c1ccc(C[C@H]2[C@H](N3CCOCC3)CCN2Cc2ccoc2)cc1`?
Tg IFNy HTS: inactive

Results for Cc1cc(-c2ccc3c(c2)OCO3)cnc1N ?
Tg IFNy HTS: inactive

Results for COc1cc(NC(=O)Nc2ccc(OC(F)(F)F)cc2)cc(C(F)(F)F)c1 ?
Tg IFNy HTS: -96

What do the screens show for `COc1ccc(Cc2ncc3c(n2)CN(C(=O)C2CCC(=O)NC2)C3)cc1` (stereo not drawn)?
Tg IFNy HTS: inactive

Results for COc1ccc(S(=O)(=O)N2CCc3nc(-c4cccc(OC)c4)sc3C2)cc1 ?
Tg IFNy HTS: inactive

What do the screens show for `C[C@H]1CN([C@@H](C)CO)C(=O)CCCn2nncc2CO[C@H]1CN(C)S(=O)(=O)c1ccc2c(c1)OCCCO2`?
Tg IFNy HTS: inactive

Results for CCN1c2cc(C)ccc2-n2cccc2C12CCN(C(=O)Nc1cccc(OC)c1)CC2 ?
Tg IFNy HTS: inactive

How did O=C(c1cccnc1)N1C[C@@H]2COC[C@@]2(Cc2nnc(C3CC3)o2)C1 do in these assays?
Tg IFNy HTS: inactive

Results for Clc1cccc(Cl)c1Cn1ccnc1 ?
Tg IFNy HTS: inactive

How did CC(=O)c1ccccc1-c1ccccc1C(=O)NC(C)C do in these assays?
Tg IFNy HTS: inactive

Results for Cc1ccc(S(=O)(=O)Nc2ccc3c(c2)C(=O)N([C@@H](C)CO)C[C@H](C)[C@H](CN(C)S(=O)(=O)c2cccs2)OCCCC[C@H](C)O3)cc1 ?
Tg IFNy HTS: -107.2

Results for CCCc1cc(=O)oc2cc(OS(=O)(=O)c3ccc(Cl)cc3)ccc12 ?
Tg IFNy HTS: inactive

Results for O=C(C[C@@H]1CC[C@@H]2NC[C@@H](O)COC[C@H]2O1)NCc1ccc2c(c1)OCO2 ?
Tg IFNy HTS: inactive

Results for Cc1nc2ccccc2n1Cc1ccccc1 ?
Tg IFNy HTS: inactive

What do the screens show for `Cc1ccc(N2CCc3sc(C(=O)NCCN(C)C)cc32)nn1`?
Tg IFNy HTS: inactive

What do the screens show for `C#CCOc1ccccc1-c1c(-c2ccccc2)ncn1C`?
Tg IFNy HTS: inactive

Results for COc1ccc(CCC(=O)N2CCC3(CC2)Nc2cc(OC)ccc2-n2cccc23)cc1 ?
Tg IFNy HTS: -82

Results for C[C@@H]1CN([C@@H](C)CO)C(=O)c2cccc(NS(C)(=O)=O)c2O[C@H]1CN(C)Cc1ccc(-c2ccccc2)cc1 ?
Tg IFNy HTS: inactive

How did COc1ccc(CNc2nc(SCc3ccc(Cl)cc3)nc3ccccc23)cc1 do in these assays?
Tg IFNy HTS: inactive

Results for COc1ccc(-c2n[nH]c(=S)n2Cc2ccccc2)cc1 ?
Tg IFNy HTS: inactive

What do the screens show for `CSc1scc(-c2ccc(Cl)cc2)c1C#N`?
Tg IFNy HTS: -91

What do the screens show for `Cc1cccc(-c2nnc(-c3nc(Nc4ccc(F)cc4)c4ccccc4n3)o2)c1`?
Tg IFNy HTS: inactive

Results for C[C@@H](NCCc1ccc(O)cc1)[C@@H](O)c1ccc(O)cc1 ?
Tg IFNy HTS: inactive

How did CNC(=O)c1cc2c(nc1NC(C)C)CCN(C(=O)NC1CCCC1)CC2 do in these assays?
Tg IFNy HTS: inactive

How did Cc1ccccc1Cc1nnc(NC(=O)C(C)N2CCCC2)s1 (stereo not drawn) do in these assays?
Tg IFNy HTS: inactive
